# Assay outcomes deposited in PubChem by The Scripps Research Institute Molecular Screening Center.
# A selection: hits, their analogues and other compounds. The true share with any hit is near 3.5%.
# FBW7 activator – activators of human E3 ligase FBW7. normalized activity (activation), % at 26.1 µM. 650,000 compounds, 0.13% hits. AlphaScreen FBW7–phospho-cyclin E peptide binding, activator screen. Q969H0; in the data active means normalized activity above about 1.9%;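 further: purified mutant Fbw7 with reduced substrate affinity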
# TEAD-YAP inh – TEAD-YAP interaction inhibition; 640,000 compounds, 1.4% hits; inhibition, % at 9.12 µM; HEK-TIYL cells, TEAD-Gal4/YAP UAS-luciferase luminescence; in the data active means inhibition above about 32%;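 further: 0% = median of test compound wells and 100% = reference inhibitor wells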
# MITF primary – human MITF inhibition, primary screen. O75030. AlphaScreen MITF homodimerization, bead proximity signal. inhibition, % at 2.6 µM. 650,000 compounds, 0.91% hits. AID 1259374; in the data active means inhibition above about 50%;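 further: 0% = vehicle wells with protein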
# Target sequence (O75030 whole entry, looked up): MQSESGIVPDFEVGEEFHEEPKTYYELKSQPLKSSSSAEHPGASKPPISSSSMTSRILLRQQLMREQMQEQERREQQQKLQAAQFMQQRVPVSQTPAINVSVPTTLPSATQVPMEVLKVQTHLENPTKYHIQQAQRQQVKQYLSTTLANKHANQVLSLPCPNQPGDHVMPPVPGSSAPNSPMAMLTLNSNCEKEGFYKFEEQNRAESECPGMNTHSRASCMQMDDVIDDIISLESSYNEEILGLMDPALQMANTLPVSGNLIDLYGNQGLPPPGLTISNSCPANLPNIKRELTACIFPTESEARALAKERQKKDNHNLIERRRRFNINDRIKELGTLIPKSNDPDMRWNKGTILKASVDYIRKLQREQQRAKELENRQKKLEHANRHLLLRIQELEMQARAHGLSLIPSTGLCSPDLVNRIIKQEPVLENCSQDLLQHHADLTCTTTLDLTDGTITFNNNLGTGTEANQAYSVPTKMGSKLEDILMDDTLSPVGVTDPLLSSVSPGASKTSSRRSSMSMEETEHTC
# GPR151 ag – activators of human GPR151 | 650,000 compounds, 1% hits | activation, % at 11.2 µM | PathHunter beta-arrestin GPR151 cells, luminescence | Q8TDV0; in the data active means activation above about 4.9%;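 further: 0% = median of compound wells and 100% = cells with positive control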
# An asterisk follows results filed as active; . = no result given.
SMILES,FBW7 activator,TEAD-YAP inh,MITF primary,GPR151 ag
CCC(=O)N(CCCO)Cc1cc2ccc(C)cc2[nH]c1=O,1,36*,1,-1
Cc1cc(N2CCCCC2)nc(NCCNC(=O)Nc2ccc(F)cc2F)n1,0,37*,0,-2
COc1ccc(C(NC(=O)C(C)C)c2ccc3cccnc3c2O)cc1OC (stereo not drawn),-2,90*,62*,1
CN1C(=O)CC(C(=O)Nc2ccccc2)SC1=Nc1ccc(Br)cc1 (stereo not drawn),0,-8,-20,0
NC(=O)c1sc2nc3c(c(-c4cccs4)c2c1N)CCCCC3,0,36*,-5,1
O=C1CCCC2=C1C(c1ccc(O)c(Br)c1)C1=C(CCCC1=O)O2,0,45*,17,0
CC(=O)NC1=NN(C(C)=O)C(C)(c2ccc(F)cc2)S1 (stereo not drawn),1,37*,11,0
CC(=O)c1cccc(NC(=O)COC(=O)c2cccnc2)c1,0,-13,3,1
CN1C(=O)/C(=C2\SC(=S)N(CC(=O)O)C2=O)c2ccccc21,0,-5,9,1
Oc1ccc([C@H]2Oc3cc(O)cc(O)c3C[C@H]2O)cc1,0,-3,28,-1
O=c1[nH]c2ccc(S(=O)(=O)NCCCO)cc2[nH]1,1.9*,5,21,0
CC(=O)c1c(C)[nH]c(C(=O)N2CCN(c3ccc(F)cc3)CC2)c1C,0,-3,-1,0
CCOCCCn1c(=N)c(C(=O)NCc2ccccc2)cc2c(=O)n3cc(C)ccc3nc21,0,-8,-10,-1
CC1CC(C)CN(S(=O)(=O)c2ccc3c(c2)oc(=O)n3CC(=O)NC2CCCCC2)C1 (stereo not drawn),1,4,11,-1
CCCC1=NN(C(=O)COc2ccccc2C)C(O)(C(F)(F)F)C1 (stereo not drawn),0,-9,-9,0
COc1ccc(C2CCN(CC(=O)N3CCOCC3)CC2)cc1,0,-5,6,1
CC(C)c1ccc(N(CC(=O)N2CCN(c3ccc(F)cc3)CC2)S(C)(=O)=O)cc1,0,1,1,3
Cc1cccc(-n2cc(-c3ccccc3)c3c(N4CCC(C(N)=O)CC4)ncnc32)c1,0,-6,4,2
CC(=O)c1cccc(NC(=O)COc2ccc(Cl)cc2Cl)c1,0,-37,-6,0
COCc1cc(CN2CCN(c3ccccc3OC)CC2)c(O)c2ncccc12,0,42*,107*,4
CC(C)NCCCOc1ccc2ccccc2c1Br,0,40*,-5,-1
COC(=O)Nc1ccc(C(C)(C)C)cc1[N+](=O)[O-],0,-5,14,-2
Cc1ccc(C(C)C)c(OCC(=O)Nc2ccc(C(=O)Nc3cccc4ccccc34)cc2)c1,0,60*,12,1
COc1cc(/C=C2/C(=O)NC(=O)N(Cc3ccco3)C2=O)ccc1OCC(=O)O,0,7,77*,3
COc1cnc(-c2ccccn2)nc1-c1ccccc1,-1,40*,18,3
SMILES,FBW7 activator,TEAD-YAP inh,MITF primary,GPR151 ag
C#CCN1C(=O)S/C(=C/c2ccc(OCC)cc2)C1=O,0,-32,5,1
CCCCC[C@](C)(O)/C=C/[C@@H]1[C@@H](C/C=C\CCCC(=O)O)[C@@H](O)C[C@H]1O,.,.,7,1
O=C(/C=C/c1ccc2c(c1)OCO2)Nc1ccccn1,-1,67*,0,-9
Cc1ccc(-c2cnn3c(N4CCN(C)CC4)ccnc23)cc1,0,-52,-12,0
Cc1ccc(/C=C2/SC(=S)N(CN3CCOCC3)C2=O)o1,0,1,78*,-1
Cc1cc(/C=C2\Sc3ccccc3N2C)cc(C)[n+]1CCCN1CCOCC1,0,41*,1,0
COc1ccc(OC)c(/C=C2\N=C(c3ccccc3OC)OC2=O)c1,0,-11,13,1
CCc1cc(NCCc2ccncc2)n2nc3nc(C)cc(C)c3c2n1,0,4,-2,1
